In PubChem BioAssay AID687014 (The Scripps Research Institute Molecular Screening Center, 2013):
Among all 370,000 compounds or so, about 6,800 (1.8%) were called active. Shown is part of a subset that was picked to be rich in actives. Unmarked numbers belong to inactive results.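 How the source made its calls: active means activation above a cutoff set at the mean of all screened compounds plus 3 SD (cut at about 10% in these data); inactive means the rest.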

System: Nuclear hormone receptor DAF-12 (Heterodera glycines), GAL4 fusion
Assay: H. glycines DAF-12 receptor agonists, primary screen, cell-based, luminescence, HEK293, GAL4 fusion, UAS-luciferase (AID 687014);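 further: 0% = DMSO wells and 100% = sodium butyrate wells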
Conditions: HEK293 GAL4-hgDAF12 UAS-luciferase reporter, agonist luminescence; at 6.8 µM; stronger effect = higher value; normalized to butyrate control

SMILES | activation
COc1ccc(CN2CCCC(C(=O)c3ccc(Cl)cc3)C2)cc1Cn1cncn1 (stereo not drawn) | -0.88%
Nn1c(SCC(=O)Nc2cccc3ccccc23)nnc1-c1cc(-c2ccc(F)cc2)n[nH]1 | -2.56%
CCc1ccccc1S(=O)(=O)Cc1ccc(C(=O)NCCc2ccccc2)o1 | -1.29%
O=C(Nc1ccc2nc3n(c(=O)c2c1)CCCC3)c1ccc(Cl)nc1 | 1.23%
CC(C)c1cc(C(N)=O)c(NC(=O)c2cccc(COc3ccc(Br)cc3)c2)s1 | 16.6% (active)
CCNC(=O)C1(C)CCN(C(=O)c2ccccc2)C1 (stereo not drawn) | 2.75%
COc1ccc(/C=C2/C(=O)OCc3cc(OC)c(OC)cc32)c(OC)c1 | -3.92%
Cc1ccc(-n2c(SCC(=O)Nc3cccc4ccccc34)nnc2-c2ccco2)cc1 | -1.7%
CN1CCN(S(=O)(=O)c2ccc(NC(=O)c3ccco3)cc2)CC1 | 3.6%
CN[C@H]1C[C@H]2c3[nH]c4c(-c5ccccc5)cccc4c3CCN2C(=O)[C@H]1[C@H](C)O | -0.57%
O=C(Nc1ccccn1)C1CCN(S(=O)(=O)c2ccc3c(c2)OCCO3)CC1 | 5.62%
Cc1nccn1CCC1CCCCN1C(=O)CCc1nnc(-c2ccsc2)o1 (stereo not drawn) | -0.93%
Cc1cc(C)nc(Nc2n[nH]c(-c3ccccc3N)n2)n1 | 12.2% (active)
C=CCN1C(=O)[C@@H](CC(=O)N2CCN(C(=O)c3ccco3)CC2)[C@]2(C(=O)OC)CCCCC=C12 | 0.44%
CC1CN/C(=C\C(=O)c2ccc(Br)cc2)C(=O)N1 (stereo not drawn) | 10.5% (active)
CCOC(=O)c1cccnc1NC(=O)c1ccncc1 | 2.56%
COc1cccc(N(C)C(=O)[C@@H](C)[C@@H](O)c2ccc3ccccc3c2)c1 | -0.12%
CCNC(=S)NCC | -0.86%
CC1C/C(=N/NC(=O)c2cccs2)CC(C)(C)C1 (stereo not drawn) | 14% (active)
O=C(NC1CCCCCC1)C1CCN(C(=O)c2ccc(Cl)cc2)CC1 | -2.28%
CCCCOCCCNC(=O)C[C@H]1C[C@@]2(C(=O)OC)C(=C[C@H](C(C)(C)C)O[C@@H]2C)N(CCc2ccc(OC)c(OC)c2)C1=O | -0.02%
COc1ccc(C2CC=C(C(=O)O)C(c3ccccc3F)N2S(=O)(=O)c2ccc(C)cc2)cc1OC (stereo not drawn) | 3.93%
COc1ccc(NC(=O)COC(=O)c2ccncc2)c(OC)c1 | -1.12%
CC(=O)c1cc(C#N)c(N2CC(C)OC(C)C2)nc1C (stereo not drawn) | 0.39%

SMILES | activation
Cc1cc(C)cc(NC(=O)NC2CCCCCCC2)c1 | 5.46%
CN(CCc1ccccc1)c1ccc([N+](=O)[O-])cn1 | 2.43%
CCOC(=O)c1ccc(CS(=O)c2ccc(Cl)cc2)o1 (stereo not drawn) | -2.05%
CC(C)C(=O)Nc1cccc(NC(=O)c2ccc([N+](=O)[O-])cc2Cl)c1 | -0.06%
COc1ccc(N2CCN(CCNS(=O)(=O)c3ccc(Cl)s3)CC2)cc1 | 2.51%
O=C(Nc1ccccc1C(=O)N1CCOCC1)c1ccc(Cl)cc1 | -2.57%
Cc1ccc(S(=O)(=O)N(C)c2ccc(OCC(=O)OCC(=O)N(CC#N)c3ccccc3)cc2)cc1 | -0.04%
O=C(Nc1ccc2c(c1)OCO2)c1sc2cc(Cl)ccc2c1Cl | -1.79%
CN(Cc1ccccc1)C(=O)COC(=O)/C=C/c1ccc2c(c1)OCO2 | -1.56%
O=C(Nc1ncccc1O)c1ccc(S(=O)(=O)N2CCCCCC2)cc1 | 10.7% (active)
O=C(CCc1ccccc1F)N1CCN(c2ccccc2)CC1 | 0.77%
CCN(CC)C(=O)CC[C@H]1CC[C@]2(CCCN(Cc3ccc(Cl)cc3)C2)O1 | -2.24%
Cn1cc[n+](C)c1COc1ccc(C=O)cc1 | 1%
O=C(Nc1ccccc1)Nc1nnc(COc2ccccc2F)s1 | -2.63%
O=C(NCc1ccc(Cl)cc1)C1CCCN(c2nc3ccccc3o2)C1 (stereo not drawn) | -0.62%
O=C(C(=O)N1CCC(CNS(=O)(=O)Cc2ccccc2)CC1)c1cc2ccccc2o1 | -2.92%
O=C(CCS(=O)(=O)c1cccc2nsnc12)N1CCN(c2ccccc2F)CC1 | 0.1%
COc1ccc(C2Nc3ccccc3C(=O)N2c2ccc(Cl)cc2)cc1Cn1cc([N+](=O)[O-])cn1 (stereo not drawn) | 15.2% (active)
C/C=C/c1ccc(OCCOc2ccc(C=O)cc2OC)c(OC)c1 | 1.06%
Cn1nc(-c2ccccc2)c(CSc2cccc(Cl)c2)c1Cl | -1.11%
O=C(NNC(=O)c1ccc(Cl)cc1Cl)c1cccs1 | 18.7% (active)
COc1ccc(N2CCN(CCNS(=O)(=O)c3ccc(C(C)(C)C)cc3)CC2)cc1 | 0.34%
O=C(Oc1ccc([N+](=O)[O-])cc1)c1ccc2ccccc2n1 | 3.74%
O=c1[nH]c(CCl)nc2cc(-c3ccc(Cl)cc3)sc12 | 12.9% (active)

SMILES | activation
O=C(c1ccncc1)N1CC[C@H]2[C@H](CCCN2Cc2ccc(F)cc2)C1 | 5.55%
Cc1cc(OC(=O)c2ccccc2Cl)ccc1N1C(=O)CCC1=O | 1.41%
CC(CCN1CCC(C(O)(c2ccccc2)c2ccccc2)CC1)Oc1ccc(Cl)cc1 (stereo not drawn) | -0.38%
Nc1ccc2nn(-c3ccc(Cl)cc3)nc2c1 | 18.1% (active)
CCOC(=O)c1c(Cc2ccc(Cl)cc2)c[nH]c1C | 12.8% (active)
COC(=O)c1ccc(/C=C/c2c(-c3ccc(OC)cc3)sc3ccccc23)cc1 | 0.64%
CC(=NCC1CCCO1)c1c(O)[nH]c(=O)[nH]c1=O (stereo not drawn) | -2.34%
COC(=O)C[C@@H]1C=C[C@@H](NC(=O)c2ccc3c(c2)OCO3)[C@@H](CO)O1 | -0.93%
CC(=O)OC[C@@H]1CN(Cc2ccccc2)C[C@H](n2cnc3c(NCc4ccco4)ncnc32)O1 | 1.43%
Cc1ccccc1NC(=O)Cn1nnc(-c2ccccc2F)n1 | -1.63%
CC(=O)NC(c1cccc(F)c1)c1nc(-c2cccc(F)c2)cs1 (stereo not drawn) | 1.2%
CCc1ccc(C(=O)NN=C2CCCCCC2)s1 | 3.37%
COc1ccc(-c2csc(-c3cccs3)n2)cc1OC | 14.5% (active)
O=C(NCc1ccco1)C1CCCN(S(=O)(=O)c2ccc(Cl)s2)C1 (stereo not drawn) | 2.01%
O=C(CSc1nnc2ccccn12)c1ccccc1 | 8.56%
Clc1ccc(Nc2ccc3ccccc3n2)cc1 | 19.3% (active)
COc1ccc(-c2cn3cccnc3n2)cc1 | 14.7% (active)
c1cnc(N2CCN(c3ccc4ccccc4n3)CC2)nc1 | 13.8% (active)
O=C(CN(C(=O)c1csnn1)c1cccc(Cl)c1)NC1CCCC1 | -1.27%
CS(=O)(=O)N(CC(=O)N/N=C/c1ccccn1)c1ccc(Oc2ccccc2)cc1 | 2.64%
CN(c1ccc(O)cc1)c1nc(-c2cccnc2)cs1 | 11% (active)
CC(NCc1ccco1)C(=O)N1CCCCC1 (stereo not drawn) | 1.35%
COc1ccc(C(=O)NC2CC(C)(C)Cc3c2cnn3-c2ccccc2)c(OC)c1 (stereo not drawn) | -4.18%
CNS(=O)(=O)c1ccc(NC(=O)Nc2ccc3c(c2)OCO3)cc1 | 18.5% (active)

SMILES | activation
Fc1cnc(N2CCOCC2)nc1NCc1ccccc1 | -0.76%
O=C(Nc1nnc(-c2ccc(Cl)cc2)o1)c1ccccc1Br | 3.84%
FC(F)(F)c1cccc(Cn2ccc3ccc(-c4ccc5ccn(Cc6ccccc6)c5c4)cc32)c1 | -0.72%
COC(=O)CC1CCc2cc(C)cc(C(CC(C)C)NC(=O)[C@H](CC(C)C)NC(=O)OCc3ccccc3)c2O1 (stereo partly drawn) | -1.05%
O=C(Nc1ccc(S(=O)(=O)N2CCCC2)cc1Cl)C1=COCCO1 | -1.4%
CN(C)C(CNC(=O)c1cc2ccccc2o1)c1ccccc1 (stereo not drawn) | 0.25%
c1ccc(-c2c[nH]c(-c3ccccc3)c2)cc1 | 11.8% (active)
CCOC(=O)N1CCN(C(=O)C[C@H]2C[C@@]3(C(=O)OC)C(=C[C@H](C(C)(C)C)O[C@@H]3C)N(Cc3ccc(Cl)cc3Cl)C2=O)CC1 | 0%
COc1cccc(Cn2cc(COC(=O)Nc3ccc(F)cc3)nn2)c1 | -2.67%
Brc1ccc(-c2nnc(-c3ccccc3)o2)o1 | 11.2% (active)
CN1C[C@]2(C=C3CCCCC3n3c(=O)n(-c4ccccc4)c(=O)n32)N=C1NC(=O)c1ccccc1 (stereo partly drawn) | 2.4%
COc1ccc(C2CC(c3cccs3)=Nc3ccccc3S2)cc1OC (stereo not drawn) | 6.91%
COCc1cc(N2CCN(C(=O)OC(C)(C)C)C[C@@H]2C)ccc1N1CCN(Cc2ccccc2)[C@H](C)C1 | 4.83%
Nc1ccc(-c2nnc(-c3ccccc3)o2)cc1 | 10.4% (active)
C/C(=N/NC(=S)Nc1ccccc1)c1ccc2c(c1)OCO2 | 10.2%
CCCOc1ccccc1-c1nc(SCCC(=O)O)n[nH]1 | -0.41%
Cc1nc(N2CCOCC2)sc1C(=O)NN | -4.56%
O=C(Nc1cccc(F)c1)NC1CCCCCCC1 | 10.7% (active)
Cc1cc(=O)[nH]c(SCC(=O)Nc2ccc(F)cc2F)n1 | 2.35%
CCN(CC)C(=O)CSc1nc2ccccc2o1 | 4.9%
CC(C(=O)N=Nc1c(O)n(C)c2ccc(Br)cc12)n1cnc2ccccc2c1=O (stereo not drawn) | 0.17%
